One assay has as its target Albumin (Bos taurus) (UniProt P02769). The assay can be described thus: bovine serum albumin binders on microarray, profiling panel, artefact control for SMM control protein annotation, biochemical, small-molecule microarray, Alexa647 label, 635/667 nm fluorescence (AID 1118).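 Further: score merges 667 nm emission intensity and signal-to-noise per printed compound spot.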 Particulars: BSA-A647 binding, fluorescence 635 nm, higher = more signal.
Assay [1] can be described thus: small-molecule microarray binders of probe aXIP, primary screen, biochemical, NeuroSMM set, 635/667 nm fluorescence (AID 1119).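 Further: probe is the protein aXip251-270 applied at 1 µg/mL to compound-printed slides; binding of probe to printed compounds measured as 667 nm fluorescence plus signal to noise.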 Particulars: higher = more signal, called active from +8 up or from −8 down.
Assay [2] in a line: small-molecule binders of probe aNOTCH3, primary screen, biochemical, small-molecule microarray, 635/667 nm fluorescence (AID 1120).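 Further: probe is a biotin-tagged antibody raised against NOTCH3 rather than NOTCH3 protein; score merges spot fluorescence near 667 nm with spot signal to noise.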 The settings on record: higher = more signal.
Assay [3] in a line: small-molecule binders of probe aNOTCH2, primary screen, biochemical, small-molecule microarray, 635/667 nm fluorescence (AID 1121).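 Further: score merges feature fluorescence read at 667 nm with its signal to noise.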 The settings on record: higher = more signal.
For assay [4], the target named is Carbonic anhydrase 2 (Homo sapiens) (UniProt P00918). The assay can be described thus: CAII small-molecule binders, profiling panel, biochemical, small-molecule microarray, Alexa647-labelled CAII (AID 1122). Particulars: CAII-A647 binding fluorescence, higher = more signal.
Assay [5] can be described thus: COS7 lysate on small-molecule microarray, probe aHis, 635 nm (AID 1123).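 Further: z-score combines 667nm fluorescence intensity with signal-to-noise per printed compound spot.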 The settings on record: COS7 cell lysate, fluorescence, higher = more signal.
A short description of assay [6]: compound binding in COS7 lysate, probe aLAP1, primary screen, cell lysate, small-molecule microarray (AID 1124).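 Further: lysate comes from COS7 cells expressing LAP1 and is applied at 0.3 µg/mL; score merges spot fluorescence near 667 nm with signal-to-noise over triplicate slides.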 The settings on record: probe aLAP1, fluorescence, higher = more signal.
Another assay relates to Sam68 (KHDRBS1). Briefly: Sam68 small-molecule binders, primary screen, biochemical, small-molecule microarray, 635 nm fluorescence (AID 1125).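 Further: score merges 667 nm channel intensity with signal to noise over triplicate slides.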 Particulars: small-molecule microarray binding, higher = more signal.
Assay [7] has as its system Chordin-like protein 2 (CHRDL2). Briefly: CHRDL2 small-molecule binders, primary screen, biochemical, small-molecule microarray, 635 nm fluorescence (AID 1126).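 Further: printed compound slides probed with Chrdl2 protein at 4 µg/mL for 1 h at 4 C; score merges 667 nm emission intensity with signal to noise over three replicate slides.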 Particulars: small-molecule microarray binding, fluorescence 635 nm; higher = more signal.
The target of assay [8] is Concanavalin-A (Canavalia ensiformis) (UniProt P02866). The assay can be described thus: ConA small-molecule binders, primary screen, artefact control for SMM control protein annotation, biochemical, small-molecule microarray, Alexa647 label, 635 nm (AID 1127).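 Further: z combines 667 nm emission intensity with signal-to-noise across three replicate slides.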 The settings on record: ConA-A647 binding fluorescence, higher = more signal.
Assay [9] is described as follows: anti-His antibody binders, primary screen, artefact control for SMM control protein annotation, biochemical, small-molecule microarray, 635 nm fluorescence (AID 1128).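 Further: score merges feature fluorescence with signal-to-noise for each printed compound spot.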 The settings on record: anti-His Alexa647 antibody binding, higher = more signal.
Assay [10] has as its system Human papillomavirus type 1a E7 protein (residues 1-88). The assay can be described thus: HPV1a E7 small-molecule binders, primary screen, biochemical, small-molecule microarray, residues 1-88, 635 nm (AID 1129). The settings on record: small-molecule microarray binding, fluorescence 635 nm; higher = more signal.
Assay [11] has as its target Focal adhesion kinase 1 (Homo sapiens) (UniProt Q05397). The assay can be described thus: small-molecule microarray binders of FAK, primary screen, biochemical, 635/667 nm fluorescence, BSA, DTT (AID 1130).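 Further: composite of spot emission at 667 nm and signal to noise over triplicate slides.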 The settings on record: PTK2 binding, 635 nm fluorescence, higher = more signal.
For assay [12], the system named is Fibrinogen (Alexa647-labelled). Briefly: fibrinogen binders on compound microarrays, profiling panel, artefact control for SMM control-protein annotation, biochemical, small-molecule microarray, 635/667 nm fluorescence (AID 1131).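 Further: z-score merges 667 nm fluorescence with per-spot signal-to-noise over triplicate slides.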 Particulars: fibrinogen-A647 binding fluorescence, higher = more signal.
Assay [13] addresses Follistatin (Homo sapiens) (UniProt P19883). The assay can be described thus: follistatin binders on small-molecule microarrays, primary screen, biochemical, small-molecule microarray, 635/667 nm fluorescence (AID 1132). Particulars: FST binding, 635 nm fluorescence, higher = more signal.
Assay [14] has as its target Fibroblast growth factor 2 (Homo sapiens) (UniProt P09038). The assay can be described thus: FGF2 binders on small-molecule microarrays, primary screen, biochemical, small-molecule microarray, 635/667 nm fluorescence (AID 1133). The settings on record: small-molecule microarray binding, FGF2, fluorescence 635/667; higher = more signal.
The nature of assay [15]: mitochondrial membrane potential change in A549 cells, profiling panel, cell-based, JC-1 fluorescence, basal, 24 h, 100 nL (AID 1138).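 Further: A549 lung adenocarcinoma cells under basal conditions with no added stimulus; test concentration not given here.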 Particulars: higher = more signal.
A further assay relates to Lefty1. Briefly: Lefty1 binders on small-molecule microarrays, primary screen, biochemical, small-molecule microarray, 635/667 nm fluorescence (AID 1139). The settings on record: small-molecule microarray binding, fluorescence 635/667; higher = more signal.
The test system of assay [16] is wheat germ agglutinin (Triticum aestivum), Alexa647-labelled. The assay can be described thus: wheat germ agglutinin binders on compound microarrays, profiling panel, artefact control for SMM control-protein annotation, biochemical, small-molecule microarray, 635/667 nm fluorescence (AID 1140).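 Further: score merges 667 nm feature emission with signal to noise over triplicate slides.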 Particulars: WGA-A647 binding, 635 nm fluorescence, higher = more signal.

The target in assay [17] is Luciferin 4-monooxygenase (Photinus pyralis) (UniProt P08659). Briefly: firefly luciferase enzyme inhibitors, primary screen, biochemical, luminescence, purified enzyme, 2006 set (AID 1141).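 Further: cell-free assay with purified firefly luciferase at 100 ng per well in PBS; test concentration not given here.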 The settings on record: SteadyGlo luminescence, 30 min, higher = more signal, called active from +8 up or from −8 down.

Activity calls are given as the source filed them.

Drawing on PubChem BioAssay, this text covers composite z-score, composite Z-score and z-score for six molecules.

Luciferin 4-monooxygenase (Photinus pyralis), sequence (P08659 whole entry, looked up): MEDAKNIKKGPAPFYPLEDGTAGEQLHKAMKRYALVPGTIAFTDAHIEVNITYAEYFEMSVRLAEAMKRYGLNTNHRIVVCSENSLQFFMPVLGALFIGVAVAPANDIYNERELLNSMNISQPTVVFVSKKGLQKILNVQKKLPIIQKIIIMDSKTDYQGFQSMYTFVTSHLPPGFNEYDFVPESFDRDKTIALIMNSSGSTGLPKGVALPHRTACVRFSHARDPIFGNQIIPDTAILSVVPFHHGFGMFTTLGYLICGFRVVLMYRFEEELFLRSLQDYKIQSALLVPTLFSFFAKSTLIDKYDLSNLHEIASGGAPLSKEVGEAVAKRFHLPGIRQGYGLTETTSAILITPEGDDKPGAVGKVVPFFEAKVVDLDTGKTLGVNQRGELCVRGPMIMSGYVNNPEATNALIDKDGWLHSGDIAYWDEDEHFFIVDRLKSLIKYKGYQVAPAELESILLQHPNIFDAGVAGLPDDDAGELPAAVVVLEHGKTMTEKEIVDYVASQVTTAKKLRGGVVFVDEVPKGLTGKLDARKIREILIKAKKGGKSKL
Concanavalin-A (Canavalia ensiformis), sequence (P02866 whole entry, looked up): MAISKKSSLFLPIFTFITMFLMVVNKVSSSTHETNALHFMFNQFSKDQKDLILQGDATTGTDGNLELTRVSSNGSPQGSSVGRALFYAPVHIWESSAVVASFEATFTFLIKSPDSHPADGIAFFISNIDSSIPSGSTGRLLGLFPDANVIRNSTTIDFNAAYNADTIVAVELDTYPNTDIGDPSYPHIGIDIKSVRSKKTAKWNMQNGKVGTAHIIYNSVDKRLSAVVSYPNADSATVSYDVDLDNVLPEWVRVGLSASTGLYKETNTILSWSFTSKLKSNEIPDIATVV
Albumin (Bos taurus), sequence (P02769 whole entry, looked up): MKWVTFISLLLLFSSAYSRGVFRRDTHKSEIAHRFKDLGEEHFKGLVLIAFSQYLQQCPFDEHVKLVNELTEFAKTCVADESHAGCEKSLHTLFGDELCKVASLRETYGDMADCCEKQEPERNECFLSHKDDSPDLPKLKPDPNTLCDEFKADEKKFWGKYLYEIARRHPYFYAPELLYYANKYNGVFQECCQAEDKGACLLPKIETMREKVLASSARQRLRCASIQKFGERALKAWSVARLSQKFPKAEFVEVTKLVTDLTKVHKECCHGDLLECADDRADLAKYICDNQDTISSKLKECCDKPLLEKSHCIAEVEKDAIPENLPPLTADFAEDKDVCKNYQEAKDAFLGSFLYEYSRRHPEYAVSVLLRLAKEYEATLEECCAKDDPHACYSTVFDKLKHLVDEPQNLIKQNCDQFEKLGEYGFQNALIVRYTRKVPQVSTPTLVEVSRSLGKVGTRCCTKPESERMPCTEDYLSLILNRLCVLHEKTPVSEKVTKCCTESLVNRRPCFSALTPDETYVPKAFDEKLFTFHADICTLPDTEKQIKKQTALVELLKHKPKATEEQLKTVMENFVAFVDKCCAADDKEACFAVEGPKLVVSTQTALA
Fibroblast growth factor 2 (Homo sapiens), sequence (P09038 whole entry, looked up): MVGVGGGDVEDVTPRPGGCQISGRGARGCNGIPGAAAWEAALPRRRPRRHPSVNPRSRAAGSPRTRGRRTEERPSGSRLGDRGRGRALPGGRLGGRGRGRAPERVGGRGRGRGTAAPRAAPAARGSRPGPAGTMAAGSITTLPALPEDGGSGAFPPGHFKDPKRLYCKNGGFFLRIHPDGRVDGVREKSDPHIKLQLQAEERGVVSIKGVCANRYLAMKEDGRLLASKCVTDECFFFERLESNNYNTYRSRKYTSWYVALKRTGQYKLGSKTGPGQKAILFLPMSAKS
Follistatin (Homo sapiens), sequence (P19883 whole entry, looked up): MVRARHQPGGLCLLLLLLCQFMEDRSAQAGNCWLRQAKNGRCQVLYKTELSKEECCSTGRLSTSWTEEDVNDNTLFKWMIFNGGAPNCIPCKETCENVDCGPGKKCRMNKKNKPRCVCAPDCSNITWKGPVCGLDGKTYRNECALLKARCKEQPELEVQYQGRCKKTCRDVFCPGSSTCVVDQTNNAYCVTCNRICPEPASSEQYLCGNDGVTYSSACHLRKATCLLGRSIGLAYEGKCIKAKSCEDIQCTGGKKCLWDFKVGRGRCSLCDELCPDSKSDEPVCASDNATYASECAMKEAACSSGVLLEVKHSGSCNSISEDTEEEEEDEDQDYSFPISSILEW
Focal adhesion kinase 1 (Homo sapiens), sequence (Q05397 whole entry, looked up): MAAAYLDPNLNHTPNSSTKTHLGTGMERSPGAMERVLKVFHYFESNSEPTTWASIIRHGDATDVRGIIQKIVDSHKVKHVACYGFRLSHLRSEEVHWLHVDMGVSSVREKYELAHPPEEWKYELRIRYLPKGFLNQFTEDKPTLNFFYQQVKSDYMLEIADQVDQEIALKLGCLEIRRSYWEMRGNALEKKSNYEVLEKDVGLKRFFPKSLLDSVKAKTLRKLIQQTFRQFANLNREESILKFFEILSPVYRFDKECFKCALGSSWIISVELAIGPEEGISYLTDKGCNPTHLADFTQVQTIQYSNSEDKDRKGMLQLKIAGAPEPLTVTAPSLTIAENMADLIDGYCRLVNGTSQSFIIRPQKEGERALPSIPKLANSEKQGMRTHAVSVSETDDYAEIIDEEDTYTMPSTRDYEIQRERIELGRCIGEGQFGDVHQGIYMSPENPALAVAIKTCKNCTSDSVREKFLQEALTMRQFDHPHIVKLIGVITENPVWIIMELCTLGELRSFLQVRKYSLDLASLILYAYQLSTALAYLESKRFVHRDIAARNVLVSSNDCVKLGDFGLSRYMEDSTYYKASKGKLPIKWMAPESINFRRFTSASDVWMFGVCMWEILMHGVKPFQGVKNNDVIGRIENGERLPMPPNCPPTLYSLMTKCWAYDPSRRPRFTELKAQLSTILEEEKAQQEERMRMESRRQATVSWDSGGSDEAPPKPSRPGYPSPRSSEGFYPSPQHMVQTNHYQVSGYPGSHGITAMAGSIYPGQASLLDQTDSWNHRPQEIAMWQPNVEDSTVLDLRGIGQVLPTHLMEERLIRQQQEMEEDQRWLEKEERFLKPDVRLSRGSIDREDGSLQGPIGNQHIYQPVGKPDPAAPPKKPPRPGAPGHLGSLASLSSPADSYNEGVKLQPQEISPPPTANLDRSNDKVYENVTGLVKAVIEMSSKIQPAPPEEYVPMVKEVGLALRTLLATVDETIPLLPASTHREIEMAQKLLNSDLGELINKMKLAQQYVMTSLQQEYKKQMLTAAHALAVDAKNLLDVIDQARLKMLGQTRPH

As for `CN1C(=O)C2C=CC(C(O)c3ccc([N+](=O)[O-])cc3)N(N3CCCCC3)C2C1=O` (stereo not given), the composite z-score with Albumin (Bos taurus) was determined as 0.818; in [2] it was 0.246; in [3] it was 0.0791; in [4] it was 0.673; in assay [5], 1.55; in assay [6], 0.761. Also, the composite z-score in the assay with Sam68 (KHDRBS1) came to 1.26; in [7], 0.172; in assay [8], 1.09; in [9], 0.922; in assay [10] it was 1.18; in [11], 0.115. Also, the composite z-score in assay [12] is 0.938; in assay [13], 1.12; in assay [14], 0.651; in the assay with Lefty1, -0.0977; in assay [16], 0.913. Besides, the composite Z-score in assay [1] is -0.0829 (inactive). The figures for the z-score in assay [15] and in assay [17] were -0.39 and -0.661 (inactive), respectively.

As for `O=C1C2C=CC(C(O)c3cccc4ccccc34)N(Nc3ccccc3F)C2C(=O)N1c1ccccc1` (stereo not given), the composite z-score was found to be 0.799 with Albumin (Bos taurus); 0.614 in assay [2]; 0.0007 in [3]; 0.728 in [4]; 2.76 in assay [5]; 0.491 in [6]. Further, the composite z-score is 1.29 in the assay on Sam68 (KHDRBS1); -0.539 in assay [7]; 1.09 in assay [8]; 1.22 in assay [9]; 1.25 in [10]; 0.792 in [11]. Besides, the composite z-score in assay [12] was 1; in [13] it was 0.829; in [14], -0.276; in the assay on Lefty1 it was 0.345; in [16], 1.4. In [1], the composite Z-score was 0.791 (inactive). Moreover, the z-score is -0.968 in assay [15] and 1.24 (inactive) in [17].

Turning to `COc1cc2c(cc1OC)CN(C(=O)[C@H]1[C@@H]3C(=O)O[C@@H](c4ccccc4)[C@@H](c4ccccc4)N3[C@@H](c3ccc(O)cc3)[C@]13C(=O)Nc1ccc(C#CCCO)cc13)CC2`, the composite z-score was 0.184 with Albumin (Bos taurus); 0.176 in [2]; -0.0474 in assay [3]; 0.213 in [4]; 1.46 in assay [5]; 0.127 in assay [6]. For the same molecule, the composite z-score in the assay on Sam68 (KHDRBS1) came out at 1.24; in assay [7] it was 0.077; in assay [8] it was 0.964; in assay [9], 1.31; in assay [10], 1.21; in assay [11] it was 0.055. Besides, the composite z-score in [12] was determined as 0.807; in assay [13] it was 1.12; in assay [14] it was 0.0827; in the assay on Lefty1, 0.0938; in [16] it was 0.943. In addition, the composite Z-score in assay [1] was 0.274 (inactive). In addition, the figures for the z-score in assay [15] and in [17] were -0.824 and 1.1 (inactive), respectively.

Take `CO[C@H]1O[C@H](CO)[C@@H](OC(=O)Nc2ccc(C(F)(F)F)cc2)[C@H](OC(=O)Nc2ccc3c(c2)OCO3)[C@@H]1OC(=O)Nc1ccc2c(c1)OCO2`: the composite z-score was 0.835 with Albumin (Bos taurus); 0.149 in assay [2]; -0.164 in assay [3]; 0.238 in assay [4]; 1.83 in assay [5]; 0.579 in [6]. For the same molecule, the composite z-score with Sam68 (KHDRBS1) was 1.33; in assay [7], 0.0643; in [8], 1.14; in [9], 2.18; in assay [10], 1.22; in assay [11], 1.43. Also, the composite z-score is 0.607 in assay [12]; 1.17 in assay [13]; 0.397 in assay [14]; 0.537 in the assay with Lefty1; 0.729 in assay [16]. Also, the composite Z-score in assay [1] was -0.279 (inactive). For the same molecule, the z-score in assay [15] was -0.656; in assay [17], -17.3 (active).

On to `Cc1ccc(S[C@]2(C(=O)NCCCN(C)C)CC(=O)N(Cc3ccccc3C(F)(F)F)[C@@H]2c2ccc(CO)cc2)cc1`, for which the composite z-score in the assay with Albumin (Bos taurus) was 0.54; in assay [2], -0.0639; in assay [3], -0.0013; in assay [4], 0.211; in assay [5], 0.0645; in assay [6] it was -0.41. The composite z-score was 0.0809 in the assay on Sam68 (KHDRBS1); -0.327 in [7]; -1.48 in assay [8]; -1.09 in [9]; -0.935 in [10]; -0.157 in [11]. The composite z-score was 0.109 in assay [12]; -0.85 in assay [13]; -0.45 in assay [14]; -0.853 in the assay on Lefty1; 0.427 in [16]. Moreover, the composite Z-score in [1] is -0.676 (inactive). For the same molecule, the z-score in assay [15] is 0.566; in [17] it was -0.903 (inactive).

As for `CC(C)CNC(=O)[C@@]1(Cc2ccccc2I)c2ccccc2C(=O)N(C2CCCCC2)[C@H]1c1ccc(CO)cc1`, the composite z-score with Albumin (Bos taurus) is 0.82; in assay [2], -0.139; in assay [3] it was -0.0432; in assay [4], 0.619; in assay [5] it was 2.1; in assay [6], 2.06. In addition, the composite z-score was 0.342 with Sam68 (KHDRBS1); 0.133 in [7]; 0.565 in assay [8]; 1.57 in assay [9]; 1 in assay [10]; 0.321 in assay [11]. For the same molecule, the composite z-score in assay [12] was 0.348; in assay [13], 0.0932; in assay [14] it was 0.99; with Lefty1 it was -0.104; in [16], 0.84. The composite Z-score in [1] was 2.21 (inactive). In addition, the z-score is 1.57 in assay [15] and 0.258 (inactive) in assay [17].
